Several values for one entry are separate records, joined by “and”; a condition that tells them apart may be missing. Equal entries are not always repeated. Records with an inconclusive call do not appear. Activity calls are given as the source filed them. The call rests on the fitted dose curve.
Columns and labels:
[1] = molecular target: Acetylcholinesterase (Homo sapiens) (UniProt P22303); assay: Acetylcholinesterase (AChE) small molecule antagonists: colormetric cell-based qHTS assay (AID 1347395); further: nearly all actives have a fitted effect of over 30% in size; further: potency means the concentration at half of the fitted maximal effect
Chain of Acetylcholinesterase (Homo sapiens) (P22303 whole entry, looked up): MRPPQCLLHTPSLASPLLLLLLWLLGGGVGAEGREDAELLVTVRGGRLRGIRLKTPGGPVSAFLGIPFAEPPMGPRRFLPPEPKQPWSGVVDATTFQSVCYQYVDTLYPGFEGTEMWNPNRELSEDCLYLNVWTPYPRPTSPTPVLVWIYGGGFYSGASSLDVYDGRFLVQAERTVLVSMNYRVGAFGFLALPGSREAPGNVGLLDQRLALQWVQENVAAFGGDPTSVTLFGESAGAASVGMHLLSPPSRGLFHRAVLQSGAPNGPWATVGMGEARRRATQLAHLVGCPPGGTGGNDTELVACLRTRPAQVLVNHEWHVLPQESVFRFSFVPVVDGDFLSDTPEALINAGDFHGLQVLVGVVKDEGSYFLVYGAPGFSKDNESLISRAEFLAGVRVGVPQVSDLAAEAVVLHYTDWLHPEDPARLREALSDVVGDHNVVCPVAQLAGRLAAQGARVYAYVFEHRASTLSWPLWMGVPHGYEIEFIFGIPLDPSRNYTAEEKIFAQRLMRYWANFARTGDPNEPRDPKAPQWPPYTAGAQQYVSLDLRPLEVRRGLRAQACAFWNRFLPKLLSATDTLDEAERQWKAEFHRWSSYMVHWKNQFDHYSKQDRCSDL
Procedure, shortened: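 SH-SY5Y cells attached overnight, exposed to compound 30 min at 37 C, then given DTNB/acetylthiocholine; after 90 min at 37 C, colorimetric thiocholine read gives cellular AChE activity.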

[2] = molecular target: Acetylcholinesterase (Homo sapiens) (UniProt P22303); assay: Acetylcholinesterase (AChE) small molecule antagonists: enzyme-based qHTS assay (AID 1347397); settings: Potency: AChE enzyme activity inhibition; outcome: AChE enzyme activity inhibition; further: nearly all actives have a fitted effect of over 55% in size; further: potency means the concentration at half of the fitted maximal effect
Procedure, shortened: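 Colorimetric DTNB read-out of thiocholine released from acetylthiocholine by recombinant human AChE (50 mU/mL as dispensed). Compounds were preincubated 30 min at RT before substrate/DTNB addition, with a 10 min RT reaction.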

[3] = molecular target: Acetylcholinesterase (Homo sapiens) (UniProt P22303); assay: Acetylcholinesterase (AChE) small molecule antagonists: fluorescence cell-based qHTS assay (AID 1347398); settings: Potency: AChE activity; outcome: AChE activity; further: nearly all actives have a fitted effect of over 50% in size; further: potency means the concentration at half of the fitted maximal effect
Procedure, shortened: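 SH-SY5Y, 2,000 cells/well, attached overnight; cmpd 30 min 37 C; acetylthiocholine/Thiolite Green cocktail 40 min RT; fluorescence Ex/Em 490/520 nm.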

[4] = molecular target: Acetylcholinesterase (Homo sapiens) (UniProt P22303); assay: Acetylcholinesterase (AChE) small molecule antagonists: enzyme-based qHTS assay with human liver microsomes (AID 1347399); settings: Potency: qHTS inhibition; outcome: qHTS inhibition; further: nearly all actives have a fitted effect of over 60% in size
Procedure, shortened: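 Recombinant human AChE (50 mU/mL in the enzyme mix) and human liver microsomes (0.25 mg/mL final) were preincubated with compound and NADPH (0.25 mg/mL final) for 30 min at 37 C. Acetylthiocholine/DTNB was then added; thiocholine was read colorimetrically after 10 min at room temperature.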
On the % scale 0 is the no-effect control and ±100 the full control effect.

C[C@@H](C1=C(CCN(C)C)Cc2ccccc21)c1ccccn1
inactive: Potency [1] | Potency [2] | Potency [3] | Potency [4]

CN(C)Cc1cc(CN(C)C)c(O)c(CN(C)C)c1
inactive: Potency [1] | Potency [2] | Potency [3] | Potency [4]

CN1C(=O)N(C)C(O)C1O (stereo not given)
inactive: Potency [1] | Potency [2] | Potency [3] | Potency [4]

COC(=O)c1ccccc1O
inactive: Potency [1] | Potency [2] | Potency [3] | Potency [4]

CCCC(O)C(O)CO (stereo not given)
inactive: Potency [1] | Potency [2] | Potency [3] | Potency [4]

C#CCN[C@@H]1CCc2ccccc21
inactive: outcome [1] | outcome [2] | outcome [3] | outcome [4]

CN1C[C@H](C(=O)N[C@]2(C)O[C@@]3(O)[C@@H]4CCCN4C(=O)[C@H](Cc4ccccc4)N3C2=O)C[C@@H]2c3cccc4[nH]cc(c34)C[C@H]21
active: Potency [1] 19.5 µM | Potency [2] 30.9 µM | Potency [3] 8.71 µM
inactive: Potency [4]

O=NN(CCCl)C(=O)NC1CCCCC1
inactive: Potency [1] | Potency [2] | Potency [3] | Potency [4]

CCC(=O)OCCC(C)CCC=C(C)C (stereo not given)
inactive: Potency [1] | Potency [2] | Potency [3] | Potency [4]

C[C@@H]1O[C@@H](O[C@@H]2[C@@H](O)[C@H](OCCc3ccc(O)c(O)c3)O[C@H](CO[C@@H]3O[C@H](CO)[C@@H](O)[C@H](O)[C@H]3O)[C@H]2OC(=O)/C=C/c2ccc(O)c(O)c2)[C@H](O)[C@H](O)[C@H]1O
inactive: Potency [1] | Potency [2] | Potency [3] | Potency [4]

CCOc1ccc2c(c1)C(C)=CC(C)(C)N2
inactive: Potency [1] | Potency [2] | Potency [3] | Potency [4]

CC(C)(O)c1coc(S(=O)(=O)NC(=O)Nc2c3c(cc4c2CCC4)CCC3)c1
inactive: Potency [1] | Potency [2] | Potency [3] | Potency [4]

CO[C@@]1(NC(=O)CSCC#N)C(=O)N2C(C(=O)O)=C(CSc3nnnn3C)CS[C@@H]21
inactive: Potency [1] | Potency [2] | Potency [3] | Potency [4]

CC(C)C(=O)C(C)C
inactive: Potency [1] | Potency [2] | Potency [3] | Potency [4]

CCCCCCCCCCOS(=O)(=O)O
inactive: Potency [1] | Potency [2] | Potency [3] | Potency [4]

Cc1cccc(C(=O)O)c1O
inactive: Potency [1] | Potency [2] | Potency [3] | Potency [4]

Cc1cc(N)no1
inactive: Potency [1] | Potency [2] | Potency [3] | Potency [4]

N[C@@H](COP(=O)(O)O)C(=O)O
inactive: activity, negative = inhibition [1] 0.067% [at 23.6 µM] | activity change, negative = inhibition [2] 1.8% [at 23.6 µM] | activity change, negative = inhibition [3] 4.21% [at 23.8 µM] | activity change, negative = inhibition [4] 4.37% [at 23.6 µM]

CCCCCCCCCCCCCCCCCBr
inactive: activity, negative = inhibition [1] 0.585% [at 23.6 µM] | activity change, negative = inhibition [2] 1.09% [at 23.6 µM] | activity change, negative = inhibition [3] -1.4% [at 23.8 µM] | activity change, negative = inhibition [4] -2.26% [at 23.6 µM]

C=C[Si](OCCOC)(OCCOC)OCCOC
inactive: Potency [1] | Potency [2] | Potency [3] | Potency [4]

CC(=O)N(CC(O)CO)c1c(I)c(C(=O)NCC(O)CO)c(I)c(C(=O)NCC(O)CO)c1I (stereo not given)
inactive: Potency [1] | Potency [2] | Potency [3] | Potency [4]

COC(OC)OC
inactive: Potency [1] | Potency [2] | Potency [3] | Potency [4]

CC1=CCC(C(C)C)=CC1
inactive: Potency [1] | Potency [2] | Potency [3] | Potency [4]

Nc1cc(=O)[nH]c(N)n1
inactive: Potency [1] | Potency [2] | Potency [3] | Potency [4]

OCCN1CCN(CCO)CC1
inactive: Potency [1] | Potency [2] | Potency [3] | Potency [4]

COC(=O)c1cc(Cl)ccc1NS(=O)(=O)C(F)(F)F
inactive: Potency [1] | Potency [2] | Potency [3] | Potency [4]

COc1ccc(-n2nc(CCC(=O)N(C)O)cc2-c2ccc(Cl)cc2)cc1
inactive: Potency [1] | Potency [2] | Potency [3] | Potency [4]

CC(=O)Nc1ccccc1
inactive: Potency [1] | Potency [2] | Potency [3] | Potency [4]

CC(Oc1c(Cl)cccc1Cl)C1=NCCN1 (stereo not given)
inactive: Potency [1] | Potency [2] | Potency [3] | Potency [4]

CC1(C)CC(OC(=O)CCCCCCCCC(=O)OC2CC(C)(C)NC(C)(C)C2)CC(C)(C)N1
inactive: activity, negative = inhibition [1] -3.47% [at 23.6 µM] | activity change, negative = inhibition [2] 1.77% [at 23.6 µM] | activity change, negative = inhibition [3] -14.4% [at 23.8 µM] | activity change, negative = inhibition [4] 0.16% [at 23.6 µM]

CN1CCN(c2c(F)cc3c(=O)c(C(=O)O)cn4c3c2OCN4C)CC1
inactive: activity, negative = inhibition [1] 1.67% [at 23.6 µM] | activity change, negative = inhibition [2] 0.0377% [at 23.6 µM] | activity change, negative = inhibition [3] 5.01% [at 23.8 µM] | activity change, negative = inhibition [4] -0.167% [at 23.6 µM]

NC(N)=NC(=O)c1nc(Cl)c(N)nc1N
active: Potency [1] 35.8 µM and 32.9 µM and 27.5 µM | Potency [3] 12.7 µM and 32.9 µM
inactive: Potency [2] | Potency [4]

CC(C(=O)O)c1cccc(Oc2ccccc2)c1 (stereo not given)
inactive: Potency [1] | Potency [2] | Potency [3] | Potency [4]

CCCOc1ccc(S(=O)(=O)N2CCN(CC)CC2)cc1-c1nc2c(CC)n(Cc3ccccn3)nc2c(=O)[nH]1
inactive: Potency [1] | Potency [2] | Potency [3] | Potency [4]

COC(=O)c1ccc(C(=O)OC)cc1
inactive: Potency [1] | Potency [2] | Potency [3] | Potency [4]

CC(CCC(=O)O)C(=O)O (stereo not given)
inactive: Potency [1] | Potency [2] | Potency [3] | Potency [4]

CC(=O)OCCN(CCOC(C)=O)c1ccc(N=Nc2ccc([N+](=O)[O-])cc2C#N)cc1
inactive: Potency [1] | Potency [2] | Potency [3] | Potency [4]

CC(=O)O[C@@H]1C(=O)O[C@@H]2[C@H]1OC(=O)[C@@H]2OC(C)=O
inactive: Potency [1] | Potency [2] | Potency [3] | Potency [4]

O=[N+]([O-])c1cc[n+]([O-])cc1
inactive: Potency [1] | Potency [2] | Potency [3] | Potency [4]

C=C(C)C(=O)OCCOP(=O)(O)OCCOC(=O)C(=C)C
inactive: Potency [1] | Potency [2] | Potency [3] | Potency [4]

OCCSc1ccccc1
inactive: Potency [1] | Potency [2] | Potency [3] | Potency [4]

CC(C)C(=O)OC/C=C/c1ccccc1
inactive: Potency [1] | Potency [2] | Potency [3] | Potency [4]

C[C@@H]1[C@H](O)[C@@H](C)/C=C/C=C\C=C\C=C\C=C\C=C\C=C\[C@H](O[C@@H]2O[C@H](C)[C@@H](O)[C@H](N)[C@@H]2O)C[C@@H]2O[C@](O)(C[C@@H](O)C[C@@H](O)[C@H](O)CC[C@@H](O)C[C@@H](O)CC(=O)O[C@H]1C)C[C@H](O)[C@H]2C(=O)O (stereo in doubt)
inactive: Potency [1] | Potency [2] | Potency [3] | Potency [4]

CC(C)CCCCCCCOC(=O)c1ccc(C(=O)OCCCCCCCC(C)C)c(C(=O)OCCCCCCCC(C)C)c1
inactive: Potency [1] | Potency [2] | Potency [3] | Potency [4]

O=C(O)c1ccc(O)cc1
inactive: Potency [1] | Potency [2] | Potency [3] | Potency [4]

CCCOC(=O)C(C)O (stereo not given)
inactive: Potency [1] | Potency [2] | Potency [3] | Potency [4]

c1ccc2c(c1)ccc1cc3c(ccc4ccccc43)cc12
inactive: Potency [1] | Potency [2] | Potency [3] | Potency [4]

CCOC(=O)Cc1cccc2ccccc12
inactive: Potency [1] | Potency [2] | Potency [3] | Potency [4]

C[C@@H]1CCN(C(=O)[C@H](CCCN=C(N)N)NS(=O)(=O)c2cccc3c2NC[C@H](C)C3)[C@@H](C(=O)O)C1
inactive: Potency [1] | Potency [2] | Potency [3] | Potency [4]

CCCCCCCCCOCC1CO1 (stereo not given)
inactive: Potency [1] | Potency [2] | Potency [3] | Potency [4]

Nc1ccc(S(=O)(=O)Nc2cnc3ccccc3n2)cc1
inactive: Potency [1] | Potency [2] | Potency [3] | Potency [4]

COc1ccc(N)c([N+](=O)[O-])c1
inactive: Potency [1] | Potency [2] | Potency [3] | Potency [4]

C=C[Si](OC(=C)C)(OC(=C)C)OC(=C)C
inactive: Potency [1] | Potency [2] | Potency [3] | Potency [4]

CCCc1nn(C)c2c(=O)[nH]c(-c3cc(S(=O)(=O)N4CCN(C)CC4)ccc3OCC)nc12
inactive: Potency [1] | Potency [2] | Potency [3] | Potency [4]

O=C(Cl)c1ccccc1[N+](=O)[O-]
inactive: Potency [1] | Potency [2] | Potency [3] | Potency [4]

CCCCCCCCCCCCCCCC[N+](C)(C)CC
inactive: Potency [1] | Potency [4]
active: Potency [2] 71.2 µM | Potency [3] 63.5 µM and 38.9 µM

c1ccc2cnncc2c1
inactive: Potency [1] | Potency [2] | Potency [3] | Potency [4]

CCCCCCC(CO)CCCC (stereo not given)
inactive: Potency [1] | Potency [2] | Potency [3] | Potency [4]

CC(=O)Nc1cccc(O)c1
inactive: Potency [1] | Potency [2] | Potency [3] | Potency [4]

COc1cc(C(=O)N2CCOCC2)cc(OC)c1OC
inactive: Potency [1] | Potency [2] | Potency [3] | Potency [4]

Reference: PubChem BioAssay (Tox21)
